Data published in PubChem BioAssay (NCI).
The panel holds about 83,000 compounds, 20% with a hit somewhere; the sample as a whole holds those more often.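 Cells were grown in 96-well plates and exposed to the test compound at a single concentration for 48 hours; results are reported as percent growth, with values below 10 considered active.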 Values without a mark were called inactive. Calls of active or inactive are those of the source.

Key:
Assay in all cases: NCI-60 one-dose screen, 48 h (100 = growth as untreated, 0 = no growth, -100 = all killed)
Details in all cases: 10 µM unless noted
SR leukemia = system: SR leukemia
RPMI-8226 leukemia = system: RPMI-8226 leukemia
OVCAR-8 ovarian = system: OVCAR-8 ovarian
OVCAR-5 ovarian = system: OVCAR-5 ovarian
OVCAR-4 ovarian = system: OVCAR-4 ovarian
SK-OV-3 ovarian = system: SK-OV-3 ovarian
IGROV1 ovarian = system: IGROV1 ovarian
OVCAR-3 ovarian = system: OVCAR-3 ovarian
HS 578T breast = system: HS 578T breast
NCI/ADR-RES ovarian = system: NCI/ADR-RES ovarian
T-47D breast = system: T-47D breast
BT-549 breast = system: BT-549 breast
SW-620 colon = system: SW-620 colon
MCF7 breast = system: MCF7 breast
HCT-116 colon = system: HCT-116 colon
HCC-2998 colon = system: HCC-2998 colon
KM12 colon = system: KM12 colon
MDA-MB-435 melanoma = system: MDA-MB-435 melanoma

SMILES	growth (SR leukemia)	growth (RPMI-8226 leukemia)	growth (OVCAR-8 ovarian)	growth (OVCAR-5 ovarian)	growth (OVCAR-4 ovarian)	growth (SK-OV-3 ovarian)	growth (IGROV1 ovarian)	growth (OVCAR-3 ovarian)	growth (HS 578T breast)	growth (NCI/ADR-RES ovarian)	growth (T-47D breast) [%]	growth (BT-549 breast) [%]	growth (SW-620 colon)	growth (MCF7 breast)	growth (HCT-116 colon)	growth (HCC-2998 colon) [%]	growth (KM12 colon)	growth (MDA-MB-435 melanoma) [%]
O=C(CN1C(=O)c2ccccc2S1(=O)=O)Nc1nc(-c2cc3ccccc3oc2=O)cs1	109%	108%	101%	106%	110%	106%	99.1%	113%	96.6%	103%	98.7	105	103%	96.6%	104%	102	101%	
CCN1C(=O)N(CC)C2C1NN=c1s/c(=C3\C(=O)N(C)c4ccccc43)c(=O)n12 (stereo unspecified)	19.3%	62.1%	37.6%	48.9%	52%	72.5%	37.4%	-14.1% (active)	14.2%	9.37% (active)	18.5	55.8	28.3%	24.9%	8.97% (active)	22.1	20.9%	
COc1ccc(S(=O)(=O)Oc2ccc(-c3sc4cc(OS(=O)(=O)c5ccc(OC)cc5)ccc4c3C(=O)c3ccc(OCCN4CCCCC4)cc3)cc2)cc1	102%	109%	108%	95.7%	97.7%	95.9%	99.3%	100%	107%	110%	94.2	94.1	108%	91.3%	98.8%		99.1%	105
O=C(O)COc1ccc(F)cc1	103%	97.5%	102%	109%	116%	108%	107%	107%	128%	101%	104	119	112%	95.8%	103%	103	103%	
CN1CCN(Cc2ccc(NC(=O)c3cncc(C#Cc4cnc(N)c5ccc(C#N)cc45)c3)cc2C(F)(F)F)CC1	20%	-25.3% (active)	-68.4% (active)	-79.6% (active)	-56.8% (active)	-4.83% (active)	-64.1% (active)	3.19% (active)	-32.1% (active)	-13.6% (active)	10.4	37.3	-41.3% (active)	-60.8% (active)	-65.7% (active)	32.6	-85.1% (active)	
CC/C(=C(/c1ccc(Cl)cc1)c1ccc(OCCN2CCCC2)cc1)c1ccccc1	-10.5% (active)	7.58% (active)	69.7%	82.4%	72.2%	104%	76.6%	70.2%	71.3%	80.1%	47.6	77.8	11.8%	23.1%	29.7%	97.6	37.1%	
CCOC(=O)c1c(C)nc2c(c1N)C(=O)C(=O)N2CCc1ccc(OC)c(OC)c1	35.9%	42.7%	77.9%	94.9%	54.8%	76.6%	74%	61.5%	89%	41.9%	44.6	64.4	47.8%	20.3%	38.7%	93.7	58.3%	
O=C1/C(=C/c2ccccc2)COc2ccc(O)cc21	17.6%	-16.5% (active)	95.9%	104%	99.5%	124%	105%	98.7%	107%	104%	80.7	81.2	53.1%	23.7%	51.9%		41.4%	68.4
